The subject of the experiment is Bacillus 1 (Bacillus foraminis). Put plainly: relative growth (AUC of 72 h growth curve relative to DMSO control, dAUC) (ratio); higher = more growth (less inhibition), active = hit call of the paper. The settings on record: 20 µM. Here is the method:
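Environmental bacterial isolates (Iceland stream sediment and Silwood Park soil) and whole stream-sediment communities were grown in LB from a 1:100 dilution with each pesticide at 20 µM (1% DMSO). A600 was read hourly for 72 h and the area under a spline-fitted growth curve (AUC) was computed. dAUC is the mean AUC of 3 biological replicates divided by the mean AUC of the DMSO controls. Significance was tested by Dunnett's test against the DMSO control.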
On to `Cc1c(COC(=O)[C@@H]2[C@H](/C=C(\Cl)C(F)(F)F)C2(C)C)cccc1-c1ccccc1` (racemic), for which the relative growth is 0.976 (inactive).
Under `C[C@@H]1[C@@H](c2ccc(Cl)cc2)SC(=O)N1C(=O)NC1CCCCC1` stands 1.06 (inactive); under `Oc1ccc(Cl)cc1Cc1cc(Cl)ccc1O`, 0.81 (inactive); under `CCCN(CCC)C(=O)SCc1ccccc1`, 0.998 (inactive).
With `Cc1nc(N(C)C)nc(OC(=O)N(C)C)c1C`, the relative growth was 0.959 (inactive).
Take `CCOC(=O)CC(SP(=S)(OC)OC)C(=O)OCC` (stereo not given): the relative growth was 1.05 (inactive).
Under `CC(C)OC(=O)Nc1cccc(Cl)c1` stands 1.15 (inactive); under `CC[C@H](C)C1O[C@]2(C=C[C@@H]1C)C[C@@H]1C[C@@H](C/C=C(\C)[C@@H](O[C@H]3C[C@H](OC)[C@@H](O[C@H]4C[C@H](OC)[C@H](NC)[C@H](C)O4)[C@H](C)O3)[C@@H](C)/C=C/C=C3\CO[C@@H]4[C@H](O)C(C)=C[C@@H](C(=O)O1)[C@]34O)O2` (stereo not given in full), 0.928 (inactive).
In the case of `CC(C)(C)c1ccc(CSc2cnn(C(C)(C)C)c(=O)c2Cl)cc1` it was 1.03 (inactive); in that of `COP(=S)(OC)SCN1C(=O)c2ccccc2C1=O`, 1.04 (inactive); in that of `O=C(O)COc1ccc(Cl)cc1Cl`, 1.09 (inactive).
As for `ClC1C(Cl)C(Cl)C(Cl)C(Cl)C1Cl` (stereo not given), the relative growth was 1.11 (inactive).
For the compound `CCOC(=O)OC1=C(c2cc(C)ccc2C)C(=O)N[C@]12CC[C@@H](OC)CC2`, the relative growth was 1.03 (inactive).
In the case of `CC1COC(Cn2cncn2)(c2ccc(Oc3ccc(Cl)cc3)cc2Cl)O1` (stereo not given) it was 1.11 (inactive); in that of `CCOc1ccc(C(C)(C)COCc2cccc(Oc3ccccc3)c2)cc1`, 0.954 (inactive).
Regarding `Cc1cc(C)nc(Nc2ccccc2)n1`, the relative growth was 1.08 (inactive).
In the case of `CC1=NNC(=O)N(/N=C/c2cccnc2)C1` it was 1.16 (inactive).
Under `C[N+](C)(C)CCCl` stands 0.969 (inactive); under `CCCCc1c(C)nc(NCC)nc1OS(=O)(=O)N(C)C`, 0.907 (inactive).
In the case of `N#Cc1nn(-c2c(Cl)cc(C(F)(F)F)cc2Cl)c(N)c1[S+]([O-])C(F)(F)F` (stereo not given) it was 1.01 (inactive); in that of `N#Cc1c(Cl)c(Cl)c(Cl)c(C#N)c1Cl`, 0.955 (inactive).
`COP(N)(=O)SC` (stereo not given): the relative growth is 0.871 (inactive).
`COC(=O)NC(=S)Nc1ccccc1NC(=S)NC(=O)OC`: the relative growth is 0.942 (inactive).
`OC(Cn1cncn1)(c1ccc(F)cc1)c1ccccc1F` (stereo not given): the relative growth is 1.07 (inactive).
Consider `CNC(=O)c1cc(C#N)cc(C)c1NC(=O)c1cc(Br)nn1-c1ncccc1Cl`, for which the relative growth was 0.935 (inactive).
Under `COP(=S)(OC)Oc1ccc(SC)c(C)c1` stands 0.995 (inactive); under `CC1(C)[C@H](C(=O)O[C@H](C#N)c2cccc(Oc3ccccc3)c2)[C@@H]1C=C(Br)Br`, 1.1 (inactive); under `CC1(C)C(C=C(Cl)Cl)C1C(=O)OC(C#N)c1ccc(F)c(Oc2ccccc2)c1` (stereo not given), 0.94 (inactive).
In the case of `CCCN(CCOc1c(Cl)cc(Cl)cc1Cl)C(=O)n1ccnc1` it was 1.07 (inactive).
In the case of `CN/C(=N/CC1CCOC1)N[N+](=O)[O-]` (stereo not given) it was 1.11 (inactive); in that of `CO/N=C(/C(=O)OC)c1ccccc1CO/N=C(\C)c1cccc(C(F)(F)F)c1`, 0.972 (inactive).
Regarding `Nc1c(Cl)c(F)nc(OCC(=O)O)c1Cl`, the relative growth was 1.02 (inactive).
Under `CC(COc1ccc(Oc2ccccc2)cc1)Oc1ccccn1` (stereo not given) stands 1.07 (inactive).
Consider `Cc1cc(C(C#N)c2ccc(Cl)cc2)c(Cl)cc1NC(=O)c1cc(I)cc(I)c1O` (stereo not given), for which the relative growth is 0.695 (inactive).
Consider `O=C1C2CC=CCC2C(=O)N1SC(Cl)(Cl)Cl` (stereo not given), for which the relative growth is 0.939 (inactive).
As to `N#Cc1c[nH]cc1-c1cccc2c1OC(F)(F)O2`, the relative growth is 0.935 (inactive).
In the case of `O=C1C2(Cl)C3(Cl)C4(Cl)C(Cl)(Cl)C5(Cl)C3(Cl)C1(Cl)C5(Cl)C24Cl` (stereo not given) it was 0.959 (inactive); in that of `COC(=O)c1ccccc1S(=O)(=O)NC(=O)Nc1nc(C)nc(OC)n1`, 1.05 (inactive).
Under `Cc1cc(C(F)(C(F)(F)F)C(F)(F)F)ccc1NC(=O)c1cccc(I)c1C(=O)NC(C)(C)CS(C)(=O)=O` stands 1.16 (inactive).
In the case of `COP(=S)(OC)Oc1nc(Cl)c(Cl)cc1Cl` it was 1.08 (inactive).

Source of the values: the supplement of paper PMC12067926.
